Screening data (PubChem)
CHO-K1 Ca ag = counter-screen for M1 agonists: effect in parental CHO-K1 cells; Fluo-8 calcium fluorescence; scaled to maximal ATP response, vehicle zero; activation, % at 3 µM; actives 0.48% (n = 360,000); in the data active = activation above about 15%;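 also: untransfected CHO-K1 host cells lacking M1 receptor as counterscreen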
CHRM1 agonist = agonists of human M1 muscarinic receptor; activation, % at 3 µM; actives 0.33% (n = 360,000); P11229; CHO-K1 hM1, Fluo-8 calcium fluorescence, agonist mode; 0% DMSO, 100% acetylcholine EC100;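 active = activation above the run's mean compound activation plus 3 SD, cut at about 16% in these data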;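 also: peak over basal fluorescence ratio within a 140 s kinetic read after compound addition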
Target sequence (P11229 whole entry, looked up): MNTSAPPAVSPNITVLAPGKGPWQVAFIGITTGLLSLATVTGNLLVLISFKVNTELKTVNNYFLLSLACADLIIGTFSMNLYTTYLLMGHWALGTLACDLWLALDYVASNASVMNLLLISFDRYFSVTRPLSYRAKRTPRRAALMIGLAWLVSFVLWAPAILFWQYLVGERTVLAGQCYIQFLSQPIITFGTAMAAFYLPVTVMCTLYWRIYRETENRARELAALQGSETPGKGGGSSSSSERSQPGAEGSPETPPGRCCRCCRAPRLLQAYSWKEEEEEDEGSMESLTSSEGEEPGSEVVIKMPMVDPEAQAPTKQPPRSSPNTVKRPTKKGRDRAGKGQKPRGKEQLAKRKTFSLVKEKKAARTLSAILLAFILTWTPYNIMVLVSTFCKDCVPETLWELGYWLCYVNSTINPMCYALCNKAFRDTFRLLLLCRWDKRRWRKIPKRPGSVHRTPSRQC
CHO-K1 Ca PAM = M1 PAM counterscreen hit in parental CHO-K1 cells; ATP EC20, Fluo-8 calcium fluorescence; 0% at ATP EC20, 100% at ATP max; activation, % at 3 µM; actives 0.02% (n = 360,000);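 active = activation above the run cutoff, the mean activation of all test compounds plus 3 SD, cut at about 40% in these data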;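 also: peak over basal fluorescence ratio in a 140 s read after ATP addition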
CHO-K1 Ca antag = M1 antagonist counterscreen hit in parental CHO-K1 cells | ATP-induced calcium, Fluo-8 fluorescence | inhibition, % at 3 µM | actives 0.6% (n = 360,000) | AID 602250;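 active = inhibition above a per-plate cutoff, the plate's mean sample inhibition plus 3 SD, cut at about 24% in these data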;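 also: 0% = DMSO plus EC80 ATP and 100% = DMSO alone without ATP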
CHRM1 antagonist = human CHRM1 antagonism; CHO-K1 hM1, Fluo-8 calcium fluorescence, ACh EC80 antagonist; actives 1.3% (n = 360,000); inhibition, % at 3 µM;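 active = percent inhibition above its own plate's cutoff, namely the mean of that plate's compound wells plus 3 SD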;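 also: peak over basal fluorescence ratio during 140 s after agonist addition; 0% = ACh EC80 plus DMSO and 100% = DMSO alone without agonist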
CHRM1 PAM = human CHRM1 positive allosteric modulation. actives 0.088% (n = 360,000). AID 588819. CHO-K1 hM1, Fluo-8 calcium fluorescence, ACh EC20; 0% = ACh EC20, 100% = maximal ACh. P11229. activation, % at 3 µM; in the data active = activation above about 19%, passing the limit was not always enough
The depositor's hits bear a star; · = no result given. In the library only some 2.4% were active in any assay of this set; here they are far more common.

SMILES | CHO-K1 Ca ag | CHRM1 agonist | CHO-K1 Ca PAM | CHO-K1 Ca antag | CHRM1 antagonist | CHRM1 PAM
CCOC(=O)CSc1cc(C)nc2ccc(OC)cc12 | 0 | -5 | -19 | 24* | -4 | -6
COCCN1C[C@@H](CO)O[C@@H](n2cnc3c(NCc4ccncc4)ncnc32)C1 | 1 | 0 | 15 | -5 | -15 | 8
COc1ccc(-n2c(-c3ccc(Cl)cc3)c[n+]3c2CCc2ccccc2-3)cc1 | 1 | -13 | 24 | -4 | 18 | -21
CC1CN(CC(O)COc2ccc(C#N)cc2)CCN1CC(O)COc1ccc(C#N)cc1 (stereo not given) | 5 | -6 | 13 | -12 | -7 | 5
CCC(C)Sc1cc(-c2nc3ccc(Cl)cn3c2NC2CCCCC2)ccc1OC (stereo not given) | 0 | -3 | 14 | -12 | -10 | 9
CCOC(=O)C1CCCN(C(=O)c2ccc(-c3ccccc3Cl)o2)C1 (stereo not given) | 1 | 5 | 12 | -1 | -8 | 2
COC(=O)C1CCN(CC(=O)Nc2ccc(C(=O)Nc3ccccc3OC)cc2)CC1 | 1 | -4 | -4 | -8 | -2 | 2
COc1ccc(C(C)=O)cc1COC(=O)CNC(=O)c1ccc(Cl)cc1 | 11 | -8 | -14 | 29* | -2 | 5
CCCNC(=O)c1nnsc1S(=O)(=O)c1ccc(Cl)cc1 | 0 | -6 | 7 | 0 | 96* | -20
Cc1nn(C(C)C(=O)NCCN2CCCCCC2)c(=O)c2nn(-c3ccccc3)c(C)c12 (stereo not given) | 0 | -5 | -7 | -2 | 58* | -21
COc1cc(CC(=O)OCC(=O)Nc2ccc(N(C)C)cc2)cc(OC)c1OC | 1 | -1 | 9 | -10 | 12 | -3
CCOC(=O)c1cc(CC)sc1NC(=O)c1cc(OC)c(OC)c(OC)c1 | 0 | -1 | -10 | 32* | 26 | -10
CCCc1cc(=O)[nH]c2nnc(SCC(=O)Nc3cccc(NC(C)=O)c3)n12 | 0 | 20* | -23 | 11 | 2 | 16
O=C(NCCNC(=O)c1ccccn1)c1ccc(-c2ccccc2)cc1 | 3 | 3 | 17 | -5 | -12 | 13
CCCc1cc(=O)[nH]c(SCC(=O)NC(=O)NC2CCCC2)n1 | 3 | -3 | 10 | -14 | 8 | -2
CS(=O)(=O)N1CCN(c2ccccc2NC(=O)c2ccc3c(c2)OCCO3)CC1 | 19* | -5 | 6 | -6 | -4 | 3
OC(CN1CCN(c2cccc(C(F)(F)F)c2)CC1)c1c[nH]c2ccccc12 (stereo not given) | 2 | -3 | -7 | 30* | 12 | -2
CC1(C)CC(=O)C(C=NCCN2CCOCC2)=C(O)C1 | 0 | -2 | 19 | -15 | -27 | 4
CCc1sc(C(=O)N(CCOC)c2c(N)n(Cc3ccccc3)c(=O)[nH]c2=O)cc1C | 0 | -3 | 4 | 6 | 1 | 0
COC(=O)c1ccc(OC(=O)CCN2c3ccccc3Sc3ccccc32)cc1 | 1 | -4 | 15 | 1 | 7 | -6
CCC1=Nc2cc(C(=O)O)ccc2Sc2ccc(Cl)cc21 | 0 | -3 | 9 | 5 | 12 | 1
O=C(NCC(=O)N1CCN(C/C=C/c2ccccc2)CC1)c1ccc(Br)cc1 | 2 | 18* | 7 | -20 | 33* | -15
Cc1noc(C)c1CC(=O)Nc1ccc2c(c1)OCO2 | 0 | -4 | 5 | -15 | -11 | 12
CCN(c1ccccc1)S(=O)(=O)c1ccc(NC(=O)c2nc(S(C)(=O)=O)ncc2Cl)cc1 | 6 | 1 | -9 | 18 | 35 | -9
COc1ccc(NC(=O)CN(C)C(=O)Cc2ccc3c(c2)CCC3)cc1 | 0 | -5 | -17 | 2 | -8 | 7
SMILES | CHO-K1 Ca ag | CHRM1 agonist | CHO-K1 Ca PAM | CHO-K1 Ca antag | CHRM1 antagonist | CHRM1 PAM
CC(C)Oc1cccc(C(=O)C2CCCN(C(=O)c3cncs3)C2)c1 (stereo not given) | 0 | -5 | -4 | 4 | 39* | -16
CCOC(=O)C1CCCN(C(=O)CSc2nc(C)cc(C)n2)C1 (stereo not given) | 0 | 38* | 10 | -4 | 8 | -5
COc1ccc(CCNC(=O)c2ccc(CN3CCC(Cc4ccccc4)CC3)cc2)cc1 | 0 | -7 | 12 | -1 | -1 | -10
CN(CC/C=C1/c2ccccc2CSc2ccccc21)CCCO | 2 | -9 | 16 | -6 | 89* | -23
O=C(CSc1nnnn1C1CC2CCC1C2)Nc1ccnc2ccccc12 (stereo not given) | 13 | 6 | 2 | 37* | 32* | -16
COC(=O)Cn1c(=NC(=O)C(C)C)sc2c(C)cc(C)cc21 | 1 | -2 | -6 | 30* | 19 | -9
Brc1ccc(C[n+]2ccccc2)cc1 | 2 | -12 | 14 | -9 | 8 | -2
CCc1ccc(NC(=O)CSc2nnc(C)c(=O)n2N)cc1 | 1 | -3 | 12 | -4 | -8 | 10
O=C(COC(=O)c1cc(=O)[nH]c2ccccc12)c1cccs1 | 0 | 0 | -19 | 30* | 3 | 1
O=C(Nc1ccc(S(=O)(=O)N2CCCCC2)cc1)C1CC(=O)N(c2ccc(Cl)cc2)C1 (stereo not given) | 0 | -3 | 18 | -8 | -19 | 15
COc1ccc(C(CNC(=O)c2ccc(OCc3csc(C)n3)cc2)N2CCCC2)cc1 (stereo not given) | 1 | -8 | 23 | -11 | 1 | -7
Cc1cc(N2CCN(C(c3ccccc3)c3ccccc3)CC2)n2ncnc2n1 | 3 | -1 | 6 | -5 | 30* | -13
Clc1ccc(C2=CSC3=NCCN23)cc1Cl | 1 | -6 | 7 | -8 | 17* | -21
CCCCOc1ccc(C(O)(CCN2CCOCC2)c2ccccc2)cc1 (stereo not given) | 4 | -10 | 14 | -16 | 15 | -17
CCc1ccc(CNn2cnnc2SCC(=O)NC(C)(C)C)cc1 | 0 | -2 | -4 | 15 | 0 | -1
Cc1ccc2c(c1)NC(=O)[C@@]1(C)[C@@H](c3ccccc3)[C@H]3COc4ccccc4[C@@H]3N1C2=O | 0 | -5 | 4 | -11 | 5 | -7
CCn1c(CNC(=O)c2ccccc2F)cc2cc(C)ccc21 | 0 | -1 | -24 | 31* | 5 | -6
O=C1NC[C@H](Cc2ccccc2)N(CC2CCCCC2)C1=O | 0 | -4 | 9 | -5 | 1 | 3
C[C@@H]1CN([C@@H](C)CO)C(=O)CCCn2nncc2CO[C@@H]1CN(C)C(=O)Nc1cccc(C(F)(F)F)c1 | 0 | -1 | -5 | 26* | -16 | 10
